TAG inh: reduces triacylglycerol accumulation in H9c2 cells; 230,000 compounds, 0.66% hits; inhibition, % at 12.5 µM; Nile Red lipid (TAG) fluorescence; cells loaded with 200 µM oleic acid; AID 651582;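 active = pattern-corrected inhibition of lipid staining of at least 50% with the nuclear-stain viability signal not falling by more than 50%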;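 note: 0% = DMSO wells and 100% = triacsin C control wells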
Jurkat NFkB inh: inhibitors of the PMA/ionomycin-induced NF-kB reporter in Jurkat cells. PMA/ionomycin-induced NF-kB luciferase reporter, luminescence. inhibition, % at 4 µM. AID 435003. 330,000 compounds, 0.53% hits; in the data active = inhibition above about 50%
COUP-TFII inh: inhibitors of human COUP-TFII (NR2F2); 370,000 compounds, 0.7% hits; HEK293T NGFI-A luciferase reporter, luminescence; AID 686940; inhibition, % at 8.6 µM;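 active = inhibition above a per-plate cutoff, mean inhibition of test wells between control levels plus 3 SD, cut at about 38% in these data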;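 note: cells cotransfected with COUP-TFII expression vector driving the NGFI-A reporter; 0% = median of COUP-TF2 test wells and 100% = reporter-only cells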
Target sequence (P24468 whole entry, looked up): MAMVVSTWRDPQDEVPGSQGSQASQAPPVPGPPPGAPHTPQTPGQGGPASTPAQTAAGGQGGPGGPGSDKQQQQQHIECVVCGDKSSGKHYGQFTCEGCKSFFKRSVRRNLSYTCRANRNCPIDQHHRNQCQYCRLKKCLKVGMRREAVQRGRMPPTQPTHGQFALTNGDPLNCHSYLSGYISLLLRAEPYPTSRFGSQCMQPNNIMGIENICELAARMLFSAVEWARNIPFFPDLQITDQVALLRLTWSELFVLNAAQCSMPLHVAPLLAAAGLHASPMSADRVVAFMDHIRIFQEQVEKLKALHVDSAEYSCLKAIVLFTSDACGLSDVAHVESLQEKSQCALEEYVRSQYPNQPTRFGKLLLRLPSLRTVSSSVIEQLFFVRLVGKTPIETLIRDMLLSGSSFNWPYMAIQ
697 NFkB inh: lowers PMA/ionomycin-induced NF-kB signal in 697 B cells. inhibition, % at 4 µM. 330,000 compounds, 0.33% hits. 697 B-cell NF-kB luciferase reporter, 16 h; in the data active = inhibition above about 35%
Cardio protect: modulators protecting cardiomyocytes from myocardial damage | AID 588492 | 360,000 compounds, 0.63% hits | protection from H2O2 cell death, % at 20 µM | H9c2 cardiomyocytes, H2O2 injury protection, ATPLite, 2 h;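 active = compounds giving at least 50% protection of heart cells from peroxide-induced death in the single-dose screen, raw or plate-pattern-corrected value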;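 note: 0% = DMSO wells with peroxide and 100% = DMSO wells without peroxide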
Gli-Sufu block: antagonists of Gli-Sufu signaling | Sufu-KO-LIGHT fibroblasts, Gli luciferase reporter luminescence | inhibition, % at 5 µM | 340,000 compounds, 0.74% hits;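 active = inhibition above about 55%, limit read from the data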;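 note: 0% = DMSO-treated cells and 100% = wells with medium but no cells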
VP16 Luc counter: VP16 inhibition counter-screen for COUP-TFII | HEK293 Gal4-VP16 luciferase reporter, luminescence | shares compounds with COUP-TFII inh | AID 687007 | 2,500 compounds, 25% hits | inhibition, % at 8.5 µM; in the data active = inhibition above about 13%
NR2F2 inh conf: COUP-TFII (NR2F2) inhibition, confirmation assay; shares compounds with COUP-TFII inh; 2,500 compounds, 45% hits; inhibition, % at 8.5 µM; HEK293 NGFI-A luciferase reporter, luminescence;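 active = mean inhibition over three repeats above a set limit taken from the earlier primary screen, cut at about 38% in these data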;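 note: 100% = cells given the luciferase reporter alone without the COUP-TF2 vector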
* hit, by the source's call; / = no result given. Rows were chosen to be rich in hits. Some 2.6% of all compounds tested hit in one or more screens of this group.

SMILES	TAG inh	Jurkat NFkB inh	COUP-TFII inh	697 NFkB inh	Cardio protect	Gli-Sufu block	VP16 Luc counter	NR2F2 inh conf
O=C(CN1CCN(C(=O)CNC(=O)c2ccc(-c3ccccc3)cc2)CC1)Nc1ccccc1Cl	5.7	/	50.4*	/	-1.1	/	-8.3	21.1
Cc1noc(C)c1COc1ccc(C(=O)O)cc1	5.4	14.0	16.1	4.8	9.0	4.6	/	/
CC(C)C[C@H]1COc2cccc(N3CCSCC3)c2S(=O)(=O)N1C	/	/	10.4	/	/	/	/	/
Cc1ccc(NC(=O)c2ccc(OCc3c(C)noc3C)cc2)cc1C	41.2	6.7	38.1*	-33.2	-6.5	-1.2	-45.4	-8.9
CC1(C)CC(=O)C=C(Nc2ccccc2NC(=O)c2ccc(F)cc2F)C1	/	/	-12.2	/	/	/	/	/
Cc1nc(SCc2cccc(C(=O)O)c2)nc2c1CCCC2	6.7	14.1	51.8*	31.9	0.7	-4.6	22.6*	4.0
CN(c1ccccc1C(=O)NC1CCCCC1)S(=O)(=O)c1ccccc1	-8.2	0.5	-30.1	10.9	6.8	27.2	/	/
COC(=O)c1c(N2C(=O)Nc3ccccc3N2O)sc(C)c1C	/	13.6	0.9	5.2	13.4	-3.2	/	/
Cc1cccc2sc(N(CCCN(C)C)C(=O)c3ccc(S(=O)(=O)N4CCc5ccccc5C4)cc3)nc12	16.5	32.9	-14.5	-36.4	-9.2	27.4	/	/
COC(=O)[C@@]1(C(C)C)N=C(c2cc(OC)c(OC)c(OC)c2)[C@]2(O1)C(=O)N(Cc1cn(Cc3ccccc3)nn1)c1ccc(F)cc12	/	/	-11.7	/	/	/	/	/
COC(=O)[C@]12C[C@H](CC(=O)N3CCSCC3)C(=O)N(Cc3ccco3)C1=C[C@H](C(C)C)O[C@@H]2C1CC1	/	/	0.5	/	/	/	/	/
O=C(Nc1cccc(Br)c1)c1ccc(CN2CCc3ccccc3C2)cc1	-7.1	37.1	53.0*	-23.8	-15.0	-6.5	-24.2	32.2
Cc1ccc(C(=O)O/N=C(\N)c2ccccn2)cc1C	-2.9	-12.8	50.4*	-162.0	-17.7	41.9	-70.4	-1.0
COC(=O)C1CN(Cc2cn(Cc3ccc(F)cc3)nn2)CCS(=O)(=O)N1Cc1ccc(OC)cc1 (stereo not drawn)	/	/	4.8	/	/	/	/	/
Cc1ccc(C(=O)O/N=C(\N)c2ccccn2)cc1	/	-77.0	56.7*	-160.7	-20.8	-22.1	-157.2	-110.0
CN1C(=O)/C(=C\c2ccccc2F)Sc2ccc(C(=O)NC3CCN(Cc4ccccc4)CC3)cc21	/	48.4	41.0*	-43.8	-8.9	27.3	-2.3	20.4
CN1C2=N[C@@H](c3ccc4c(c3)OCO4)CC(=O)N2/C(=C\c2ccccc2)[C@@H]1c1ccccc1	/	/	3.7	/	/	/	/	/
COc1ccc(C(=O)Nc2cc3c4c(c2)C(C)C(=O)N4CCC3)c(OC)c1 (stereo not drawn)	18.1	-38.9	-13.4	4.3	5.1	-2.1	/	/
COC(=O)C1=C(C)N(C)C(=NCc2ccc(C(F)(F)F)cc2)NC1c1cccc(F)c1 (stereo not drawn)	/	/	-0.5	/	/	/	/	/
Cc1ccc(S(=O)(=O)c2cccc(S(=O)(=O)N3CCCC3)c2)cc1S(=O)(=O)N1CCCC1	/	16.8	61.2*	-8.7	-12.3	19.6	10.7	24.1
COc1c(C(CC(C)C)OC(C)=O)ccc2c1C(=O)OCc1cc(C)cc(O)c1O2 (stereo not drawn)	/	8.8	49.4*	5.0	-10.2	11.8	0.4	7.8
C=CCC12C=C(OC)C(=O)C(C1=O)C1c3ccccc3CC12 (stereo not drawn)	/	/	2.7	/	/	/	/	/
Cc1cc2c(=Cc3ccc(N(C)C)cc3)c3ccccc3n2[n+]1C	-22.2	/	75.3*	/	-21.2	83.3*	11.6	63.5*
CC(C)Oc1ncnc2c1[nH]c1ccccc12	-16.6	25.2	38.1*	-50.3	-17.0	12.1	-52.7	24.8
C=CCc1c(C)nc(-c2ccccc2)nc1N/N=C/c1ccccc1	3.9	-14.1	-18.5	0.5	1.3	-27.6	/	/
SMILES	TAG inh	Jurkat NFkB inh	COUP-TFII inh	697 NFkB inh	Cardio protect	Gli-Sufu block	VP16 Luc counter	NR2F2 inh conf
CC(=O)OC[C@]12CC[C@H]3[C@@](C)(CC[C@H]4C(C)(C)CCC[C@]34C)[C@@H]1CC(C1=CC(=O)OC1O)O2 (stereo partly drawn)	/	/	81.6*	/	-18.2	/	92.5*	104.8*
FC(F)(F)c1cccc(Nc2cc(-c3ccccc3)nc3ncnn23)c1	-0.1	0.0	13.0	3.3	7.3	-0.9	/	/
CC(C)(C)c1ccc(-c2cn(-c3ccc(Br)cc3)c3[n+]2CCCS3)cc1	3.1	/	49.7*	/	-24.4	92.6*	17.6*	36.5
CCCCOc1ccc(C(=O)Nc2ccncc2)cc1	-23.0	25.0	51.1*	17.8	-26.9	29.2	-59.6	33.5
O=C(c1cccc(Cl)c1)N1CCN(c2ccnc3cc(Cl)ccc23)CC1	/	/	48.7*	/	/	/	2.6	23.2
O=C(c1ccc2c(=O)n(Cc3ccc(Cl)cc3)c(=S)[nH]c2c1)N1CCOCC1	/	18.4	38.9*	-35.3	0.7	-17.2	6.9	18.8
COc1cc(/C=N\NC(=O)CNC(=O)C2COc3ccccc3O2)ccc1O (stereo not drawn)	/	3.5	-5.5	-24.2	0.2	-3.8	/	/
Cc1ccc(Oc2cc([N+](=O)[O-])cc3c2C(=O)Nc2ccccc2O3)cc1	/	18.0	38.0*	-62.8	-17.9	11.2	-9.2	12.0
Cc1[nH]c2ccccc2c1CC(=O)Nc1ccc(Nc2cccnc2)c(-c2ccc(C(C)(C)C)cc2)c1	/	/	9.2	/	/	/	/	/
CCCCCCCCN1C(=O)[C@@H](CC(=O)NCc2cccs2)C[C@@]2(C(=O)OC)C1=C[C@H](COCc1ccccc1)O[C@@H]2C	/	/	2.1	/	/	/	/	/
CCCOc1ncnc2c1[nH]c1ccccc12	/	-5.8	39.8*	-8.8	-16.3	12.0	-40.6	-1.0
Cc1ccc(S(=O)(=O)N2CCCCC2)cc1NCC(=O)Nc1ccc(Br)cc1F	-30.4	/	54.6*	/	-21.2	/	0.9	26.6
COc1ccc(/C=C2\CC/C(=C\c3ccc(OC)c(OC)c3)C2=O)cc1OC	/	-1.9	51.1*	-17.8	-7.5	-15.0	31.9*	49.5*
CN(CC(=O)Nc1ccncc1)S(=O)(=O)c1ccc(Br)cc1	/	3.8	8.6	-11.8	-8.2	1.5	/	/
CC1CCc2nc(N)c(C#N)c(-c3cccnc3)c2C1 (stereo not drawn)	-12.5	32.4	51.7*	-6.6	1.3	-11.7	14.0*	24.0
O=C(Nc1ccc([N+](=O)[O-])cc1Cl)c1cccc([N+](=O)[O-])c1	-21.7	/	-19.4	/	-16.8	/	/	/
CCCCCCCCN1C(=O)[C@@H](CC(=O)NCc2ccc(C)o2)C[C@@]2(C(=O)OC)C1=C[C@H](COCc1ccccc1)O[C@@H]2C	/	/	15.3	/	/	/	/	/
Cc1cccc(-c2nc(NCCCN3CCOCC3)c3ccccc3n2)c1	21.6	-22.2	10.0	-12.1	25.0	4.9	/	/
CC(C)=CCC[C@@]1(C(=O)O)[C@@H]2C/C=C(\C)CC/C=C(\C)CC[C@H]1[C@]1(CC2)CO1	/	/	-2.1	/	/	/	/	/
CCCOC(=O)C[N+](C)(C)CCOC1CC2CCC1(C)C2(C)C (stereo not drawn)	-14.0	-7.0	3.7	-15.3	-9.8	42.3	/	/
C=C(C)Cn1c(N2CCN(c3ccc(OC)cc3)CC2)nc2c1c(=O)n(C)c(=O)n2C	-31.0	14.0	41.2*	-6.1	-10.9	28.6	3.1	15.1
CC1CCN(c2ccc(-c3cccs3)nn2)CC1	/	31.1	45.1*	-14.3	-22.0	10.5	19.9*	42.5*

Source: PubChem (several laboratories)
